The structures appear in SMILES notation. Values joined by “and” are separate entries in the source; they are usually repeats but may differ in a detail not shown here. Identical values can stand only once. Active and inactive are the calls of the source. The calls were made as follows: active = hit-call score of the fitted dose curve at least 0.9, where 1 is the maximum; inactive = score below 0.9.

Assay [1] can be described thus: BSK_3C_VCAM1: BioMAP Diversity Plus: 3C Assay for Vascular cell adhesion molecule 1 (VCAM1) Biomarker Activity (AID 2282999). The settings on record: BioMAP 3C HUVEC, VCAM1 ELISA, cytokine-stimulated; actives raise or lower the signal. The gist of the method:
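HUVEC primary cells, 24 h compound exposure; VCAM-1 by ELISA; gain/loss of signal fitted bidirectionally vs DMSO baseline.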

Assay [2] in a line: BSK_4H_Eotaxin3: BioMAP Diversity Plus: 4H Assay for Eotaxin 3 Biomarker Activity (AID 2283000).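 As to outcome: CCL26 protein level quantified by ELISA in parallel with SRB cytotoxicity check.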 The settings on record: primary human endothelial cells (HUVEC); actives raise or lower the signal. The gist of the method:
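Human umbilical vein endothelial cells (BSK_4H system) dosed with test chemical; Eotaxin-3 (CCL26) measured by ELISA 24 h after dosing. Bidirectional curve fitting relative to DMSO negative control as baseline.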

Read-out in assay [3]: Intercellular Adhesion Molecule 1 (ICAM1), ICAM1 (gene 3383)
In words: BSK_3C_ICAM1: BioMAP Diversity Plus: 3C Assay for Intercellular Adhesion Molecule 1 (ICAM1) Biomarker Activity (AID 2283003). Particulars: primary human endothelial cells (HUVEC); actives raise or lower the signal. The gist of the method: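 ELISA read-out of ICAM-1; HUVEC (primary human), 3C system, 24 h post-dosing; bidirectional fit vs DMSO baseline.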

A short description of assay [4]: BSK_3C_Proliferation: Cell Proliferation Assessment in the BioMAP Diversity Plus: 3C Assay (AID 2283006).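 As to AC50: potency may reflect either rise or fall in cell number versus DMSO.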 Particulars: primary human endothelial cells (HUVEC). The gist of the method:
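HUVEC, sub-confluent; 48 h chemical exposure; 10% TCA fix, 0.1% SRB stain, A560 total protein. Gain or loss of signal fitted both directions vs DMSO control.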

Read-out in assay [5]: E-selectin (Homo sapiens) (UniProt P16581)
In words: BSK_3C_Eselectin: BioMAP Diversity Plus: 3C Assay for Eselectin Biomarker Activity (AID 2283015).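 As to outcome: cell surface E-selectin protein quantified by ELISA 24 h after dosing.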 The settings on record: primary human endothelial cells (HUVEC); actives raise or lower the signal. The gist of the method:
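E-selectin ELISA readout, fitted bidirectionally relative to DMSO, taken 24 h post-dosing in HUVEC cultures of the 3C system. Overt cytotoxicity tracked with sulforhodamine B staining of parallel wells.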

Read-out in assay [6]: Human Leukocyte Antigen - DR isotype (HLADR), HLA-DRA (gene 3122)
In words: BSK_3C_HLADR: BioMAP Diversity Plus: 3C Assay for Human Leukocyte Antigen - DR isotype (HLADR) Biomarker Activity (AID 2283019).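 As to outcome: ELISA of cell-surface HLA-DR on HUVEC 24 h after dosing.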 Particulars: primary human endothelial cells (HUVEC); actives raise or lower the signal. The gist of the method: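 Bidirectional fitting against DMSO was applied to the HLA-DR ELISA signal from human umbilical vein endothelial cells, 24 h post-dose. Cytotoxicity came from parallel SRB total-protein staining; 3C proliferation was counted by SRB at 48 h.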

Read-out in assay [7]: Matrix Metallopeptidase 1 (MMP1), MMP1 (gene 4312)
Nature of the assay: BSK_BE3C_MMP1: BioMAP Diversity Plus: BE3C Assay for Matrix Metallopeptidase 1 (MMP1) Biomarker Activity (AID 2283024). The settings on record: primary human bronchial epithelial cells; actives raise or lower the signal. The gist of the method: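 ELISA read-out of MMP1 in human lung bronchial epithelial primary cultures, 24 h post-dose; bidirectional curve fit vs DMSO baseline, gain or loss of signal scored.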

Assay [8] is described as follows: BSK_BE3C_SRB: Viability Assessment in the BioMAP Diversity Plus: BE3C Assay (AID 2283028).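 As to AC50: fitted both ways so AC50 may mark signal gain or loss versus DMSO.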 Particulars: primary human bronchial epithelial cells. The gist of the method:
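Cytotoxicity read-out: SRB (0.1%) staining of TCA-fixed (10%) human lung bronchial epithelial cells, absorbance 560 nm, 24 h post-dosing. Curves fitted both directions relative to DMSO.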

Read-out in assay [9]: Thrombomodulin, THBD (gene 7056)
Nature of the assay: BSK_3C_Thrombomodulin: BioMAP Diversity Plus: 3C Assay for Thrombomodulin Biomarker Activity (AID 2283029). Particulars: primary human endothelial cells (HUVEC); actives raise or lower the signal. The gist of the method: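 HUVEC, 3C conditions; compound 24 h; thrombomodulin by ELISA; bidirectional curve fit vs DMSO baseline; parallel SRB total-protein staining for cytotoxicity.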

Read-out in assay [10]: Interferon-gamma inducible Protein 10 (IP10), CXCL10 (gene 3627)
Nature of the assay: BSK_BE3C_IP10: BioMAP Diversity Plus: BE3C Assay for Interferon-gamma inducible Protein 10 (IP10) Biomarker Activity (AID 2283034). The settings on record: primary human bronchial epithelial cells; actives raise or lower the signal. The gist of the method:
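ELISA readout of IP-10 in BE3C system: primary human bronchial epithelial cells, 24 h post-dosing; bidirectional curve fit vs DMSO baseline.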

Read-out in assay [11]: Monokine induced gamma interferon (MIG), CXCL9 (gene 4283)
In words: BSK_BE3C_MIG: BioMAP Diversity Plus: BE3C Assay for Monokine induced gamma interferon (MIG) Biomarker Activity (AID 2283035).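 As to outcome: MIG protein measured by ELISA in BE3C cultures after 24 h of dosing.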 Particulars: primary human bronchial epithelial cells; actives raise or lower the signal. The gist of the method: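 Dose cells (human primary bronchial epithelial), incubate 24 h, quantify MIG by ELISA, then fit concentration–response in both directions relative to DMSO control.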

Read-out in assay [12]: Urokinase-type plasminogen activator receptor (uPAR), PLAUR (gene 5329)
In words: BSK_BE3C_uPAR: BioMAP Diversity Plus: BE3C Assay for Urokinase-type plasminogen activator receptor (uPAR) Biomarker Activity (AID 2283039).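 As to outcome: uPAR protein level measured by ELISA on the cells; cells exposed to compound for one day before measurement.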 Particulars: primary human bronchial epithelial cells; actives raise or lower the signal. The gist of the method: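 ELISA readout of uPAR on human lung primary bronchial epithelial cells, 24 h post-dosing. Bidirectional curve fit relative to DMSO vehicle baseline; gain or loss of signal both scored.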

Read-out in assay [13]: Interleukin-6 (IL6), IL6 (gene 3569)
In words: BSK_CASM3C_IL6: BioMAP Diversity Plus: CASM3C Assay for Interleukin-6 (IL6) Biomarker Activity for (AID 2283040). Particulars: primary human coronary artery smooth muscle cells; actives raise or lower the signal.

Read-out in assay [14]: Interleukin-8 (IL8), CXCL8 (gene 3576)
In words: BSK_CASM3C_IL8: BioMAP Diversity Plus: CASM3C Assay for Interleukin-8 (IL8) Biomarker Activity (AID 2283042).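 Also: IL-8 protein level quantified by ELISA.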 The settings on record: primary human coronary artery smooth muscle cells; actives raise or lower the signal.

Read-out in assay [15]: Human Leukocyte Antigen - DR isotype (HLADR), HLA-DRA (gene 3122)
Nature of the assay: BSK_CASM3C_HLADR: BioMAP Diversity Plus: CASM3C Assay for Human Leukocyte Antigen - DR isotype (HLADR) Biomarker Activity (AID 2283043).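 Also: cell-surface HLA-DR protein level quantified by ELISA.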 The settings on record: primary human coronary artery smooth muscle cells; actives raise or lower the signal.

The nature of assay [16]: BSK_CASM3C_SRB: Viability Assessment in the BioMAP Diversity Plus: CASM3C Assay (AID 2283050).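 Also: total protein by SRB staining as cytotoxicity measure in parallel cultures.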 Particulars: primary human coronary artery smooth muscle cells.
Read-out in assay [17]: Interleukin-8 (IL8), CXCL8 (gene 3576)
In words: BSK_LPS_IL8: BioMAP Diversity Plus: LPS Assay for Interleukin-8 (IL8) Biomarker Activity (AID 2283078). Particulars: primary human HUVEC with PBMC; actives raise or lower the signal. The gist of the method: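 ELISA read-out of IL-8 after 24 h chemical treatment of LPS-activated endothelial/PBMC human primary co-cultures. Changes either up or down relative to DMSO; overt cytotoxicity checked by sulforhodamine B staining in parallel wells.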

Read-out in assay [18]: Monocyte Chemoattractant Protein-1 (MCP1), CCL2 (gene 6347)
Nature of the assay: BSK_LPS_MCP1: BioMAP Diversity Plus: LPS Assay for Monocyte Chemoattractant Protein-1 (MCP1) Biomarker Activity (AID 2283081).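 As to AC50: co-culture stimulated with LPS; secreted MCP-1 protein quantified by ELISA in culture supernatant.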 The settings on record: primary human HUVEC with PBMC; actives raise or lower the signal. The gist of the method:
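Secreted MCP-1 read by ELISA at 24 h post-dosing in an LPS-activated co-culture of endothelial cells with peripheral blood mononuclear cells. Fits run in both directions, DMSO as baseline; parallel SRB staining tracks overt cytotoxicity.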

Read-out in assay [19]: Monocyte Chemoattractant Protein-1 (MCP1), CCL2 (gene 6347)
In words: BSK_SAg_MCP1: BioMAP Diversity Plus: SAg Assay for Monocyte Chemoattractant Protein-1 (MCP1) Biomarker Activity (AID 2283090). Particulars: primary human HUVEC with PBMC; actives raise or lower the signal. The gist of the method:
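Values derive from bidirectional fitting of ELISA-measured MCP1 against DMSO controls. Readings were taken 24 h after dosing human vascular endothelial cells co-cultured with peripheral blood mononuclear cells under superantigen stimulation.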

Read-out in assay [20]: Monokine induced gamma interferon (MIG), CXCL9 (gene 4283)
Nature of the assay: BSK_SAg_MIG: BioMAP Diversity Plus: SAg Assay for Monokine induced gamma interferon (MIG) Biomarker Activity (AID 2283092). Particulars: primary human HUVEC with PBMC; actives raise or lower the signal. The gist of the method:
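Values reflect bidirectional fitting of ELISA-measured MIG against DMSO vehicle, taken 24 h after dosing of a co-culture of human umbilical vein endothelial cells and peripheral blood mononuclear cells.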

E-selectin (Homo sapiens), sequence (P16581 whole entry, looked up): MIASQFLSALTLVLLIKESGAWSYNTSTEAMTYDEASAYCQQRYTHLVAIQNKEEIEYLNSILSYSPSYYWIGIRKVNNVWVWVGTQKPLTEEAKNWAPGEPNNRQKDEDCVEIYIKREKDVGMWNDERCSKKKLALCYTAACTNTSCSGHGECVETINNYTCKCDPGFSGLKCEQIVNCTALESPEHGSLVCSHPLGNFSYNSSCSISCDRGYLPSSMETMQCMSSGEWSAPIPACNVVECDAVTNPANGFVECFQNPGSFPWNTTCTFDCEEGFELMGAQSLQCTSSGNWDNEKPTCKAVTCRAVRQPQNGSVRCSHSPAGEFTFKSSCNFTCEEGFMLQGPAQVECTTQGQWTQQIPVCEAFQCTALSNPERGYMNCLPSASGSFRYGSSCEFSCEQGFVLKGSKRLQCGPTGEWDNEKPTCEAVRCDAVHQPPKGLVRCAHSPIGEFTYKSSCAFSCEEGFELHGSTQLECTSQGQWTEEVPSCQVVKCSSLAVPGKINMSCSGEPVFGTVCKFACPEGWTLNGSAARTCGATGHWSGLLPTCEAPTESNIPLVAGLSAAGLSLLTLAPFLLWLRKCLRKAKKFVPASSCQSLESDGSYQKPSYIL

In the case of `C=CCN(CC=C)C(=O)C(Cl)Cl`, the result in assay [1], in assay [2], in [3], in assay [4], in [5] and in assay [6] was inactive. Moreover, the result in assay [7], in assay [8], in assay [9], in assay [10], in assay [11] and in [12] was inactive. Besides, the outcome in assay [13], in assay [14], in assay [15], in assay [16], in assay [17] and in assay [18] was inactive. Also, the result in assay [19] and in [20] was inactive.
For the compound `CCCOC(=O)c1ccccc1C(=O)OCCC`, the result in assay [1], in assay [2], in [3], in assay [4], in assay [7] and in [8] was inactive. Besides, the outcome in [9], in assay [10], in assay [11], in [12], in assay [13] and in assay [14] was inactive. Also, the result in assay [15], in assay [16], in [17], in [18] and in [20] was inactive. Also, the AC50 is 36.4 µM (active) in assay [5], 7.06 µM (active) in [6] and 20 µM (active) in [19].
For the compound `N#CCCCCC#N`, the outcome in [1], in [2], in assay [3], in assay [4], in assay [5] and in assay [6] was inactive. The outcome in assay [7], in [8], in assay [9], in assay [10], in assay [11] and in assay [12] was inactive. The outcome in [13], in [14], in [15], in [16], in assay [17] and in [18] was inactive. Further, the result in assay [19] and in assay [20] was inactive.
`Oc1ccc(C2(c3ccc(O)cc3)c3ccccc3-c3ccccc32)cc1`: the AC50 is 15.6 µM (active) and 14 µM (active) in assay [1]; 9.96 µM (active) and 9.53 µM (active) in [2]; 32.5 µM (active) and 22.6 µM (active) in assay [3]; 6.04 µM (active) and 6.12 µM (active) in assay [4]; 18.1 µM (active) and 23.5 µM (active) in assay [5]; 9.06 µM (active) and 7.06 µM (active) in assay [6]. Also, the AC50 is 5.04 µM (active) and 5.03 µM (active) in assay [8]; 5.01 µM (active) and 11.3 µM (active) in assay [9]; 5.4 µM (active) and 3.97 µM (active) in assay [10]; 5.44 µM (active) and 5.43 µM (active) in [11]; 5.37 µM (active) and 5.3 µM (active) in [12]; 9.02 µM (active) and 4.73 µM (active) in assay [13]. Moreover, the concentration at half-maximal activity (AC50) was 27 µM (active) and 24.3 µM (active) in assay [14]; 3.97 µM (active) and 2.88 µM (active) in assay [15]; 20 µM (active) in assay [16]; 28.9 µM (active) and 28.2 µM (active) in assay [17]; 16.5 µM (active) and 14.2 µM (active) in [18]; 11.8 µM (active) and 11.2 µM (active) in assay [19]. Further, the AC50 in assay [20] is 12.4 µM (active) and 11.5 µM (active). In addition, the result in assay [7] was inactive.
For `O=[N+]([O-])c1ccc(Cl)cc1`, the result in [1], in [2], in [3], in assay [4], in assay [5] and in assay [6] was inactive. The result in assay [7], in [8], in [9], in assay [10], in assay [11] and in [12] was inactive. Moreover, the outcome in [13], in assay [14], in assay [15], in [16], in assay [17] and in assay [18] was inactive. Also, the result in assay [19] and in assay [20] was inactive.

The values are drawn from PubChem BioAssay (EPA / NIEHS).
